The nature of assay [1]: Primary qHTS for inhibitors of SARS-S pseudo-typed particle cell entry (AID 1479145). Also: nearly all actives have a fitted effect of over 45% in size. Also: potency is read from the fitted curve at half-maximal effect. As to activity change, negative = inhibition: % is scaled to controls: 0 for no effect and ±100 for the full control effect. As to conditions: outcome: dose series up to 57.1 µM unless noted.
Assay [2] in a line: Primary qHTS for Huh7 cytotoxicity: counterscreen for inhibitors of MERS-S pseudotyped particle cell entry (AID 1479147). Also: potency is read from the fitted curve at half-maximal effect. As to activity change, negative = cytotoxicity: % is scaled to controls: 0 for no effect and ±100 for the full control effect. Particulars: outcome: dose series up to 57.1 µM unless noted. (Quantitative high-throughput screening tests each substance at several concentrations.)
Assay [3] can be described thus: Primary qHTS for Vero E6 cytotoxicity: counterscreen for inhibitors of SARS-S pseudo-typed particle cell entry (AID 1479150). As to conditions: outcome: dose series up to 57.1 µM unless noted.
Assay [4] can be described thus: Confirmatory qHTS for VERO E6 Cytotoxicity Assay: Counterscreen for SARS-CoV-2 CPE Assay (AID 1508605). Also: % is scaled to controls: 0 for no effect and ±100 for the full control effect; nearly all actives have a fitted effect of over 60% in size.
The nature of assay [5]: Cytotoxicity counterscreen for inhibitors of SARS-CoV-2 cell entry (AID 1645845). Also: nearly all actives have a fitted effect of over 50% in size. Also: potency is read from the fitted curve at half-maximal effect. As to activity change, negative = cytotoxicity: % is scaled to controls: 0 for no effect and ±100 for the full control effect. Particulars: outcome: dose series up to 57.1 µM unless noted. In outline: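 Counterscreen run in the same HEK293-ACE2 line as the pseudotyped-particle entry assay, without particles. Viability after 48 h at 37 C was read as ATP luminescence, scaled between cell-containing and cell-free wells.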
Background: The purpose of a counterscreen is to sort out artefacts and off-target activity.

Assay [6] is described as follows: Primary qHTS to identify inhibitors of SARS-CoV-2 cell entry (AID 1645846). Also: nearly all actives have a fitted effect of over 45% in size. Also: potency is read from the fitted curve at half-maximal effect. As to conditions: SARS-CoV-2 pseudovirus cell entry assay, luminescence; activity change, negative = inhibition: at 57.1 µM (top of the series) unless noted. In outline: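 Using luciferase-reporting pseudoviruses carrying Wuhan-Hu-1 spike, the screen tracks entry into stably ACE2-expressing cells over 48 hr. Activity is expressed relative to spike particles versus particles lacking any fusion protein.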

The nature of assay [7]: Primary qHTS for inhibitors of MERS-S pseudo-typed particle cell entry (AID 1479149). Also: nearly all actives have a fitted effect of over 60% in size. Also: potency is read from the fitted curve at half-maximal effect. As to activity change, negative = inhibition: % is scaled to controls: 0 for no effect and ±100 for the full control effect. Particulars: outcome: dose series up to 57.1 µM unless noted.
Assay [8] in a line: Confirmatory qHTS to identify inhibitors of SARS-CoV-2 cell entry (AID 1645844). Also: potency is read from the fitted curve at half-maximal effect; nearly all actives have a fitted effect of over 45% in size. The procedure, abridged:
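HEK293-ACE2, overnight seeding; cpd 1 h, 37C/5% CO2; + SARS-CoV-2-S MLV PP (Wuhan-Hu-1, ΔC19); 48 h; Bright-Glo luminescence. Data normalised to S PP and bald PP wells.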

Assay [9] in a line: VSVG counterscreen qHTS to identify inhibitors of SARS-CoV-2 cell entry (AID 1645847). Also: potency is read from the fitted curve at half-maximal effect; nearly all actives have a fitted effect of over 65% in size. In outline:
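Entry of VSV-G pseudotyped particles into human ACE2-expressing HEK293 cells was measured by luciferase luminescence 48 h after infection, with compound added 1 h beforehand.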

Assay [10] can be described thus: MultiTox-Fluor Cytotoxicity Assay - LYMP1-002 - Dead Cells (AID 960; active = well fitted cell-killing curve with a large enough effect; also: potency is read from the fitted curve at half-maximal effect; nearly all actives have a fitted effect of over 60% in size). In outline: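 Cells were plated, rested 5 hr, then treated with compound dilution series for 16 hr at 37 C. After adding substrate reagent and 60 min at room temperature, dead-cell protease fluorescence gave concentration-response curves fitted by the Hill equation.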

“And” between values parts separate entries of the source, which are not always exact repeats. Equal values may be shown once. Inconclusive results are not listed. The source made the active and inactive calls. Unless noted, calls follow the shape of the full dose curve. Numbered stars: 1 amine (or outer) side, 2 acyl side, 3 side chain; on linkers, the order of the positions; unused ones are H or OH. Bridge positions count the residues as written; N and C are the ends. Square brackets hold non-standard residues; d marks the D form. Peptide text beside a SMILES is read from it. * marks the point of attachment. ξ: configuration not given here. pTerphenylCO(4''-OnC5H11) = CCCCCOc1ccc(-c2ccc(-c3ccc(C(=O)*)cc3)cc2)cc1; ξOrn(4,5-diOH) = O=C(C(CC(O)C(O)N[*:3])N[*:1])[*:2]; ξhTyr(βξ-OH,γξ-OH) = NC(C(=O)O)C(O)C(O)c1ccc(O)cc1; ξPro(3ξ-OH,4ξ-Me) = CC1CNC(C(=O)O)C1O; Hyp = O=C(O)[CH]1C[CH](O)CN1

On to `CN(C)CC/C=C1\c2ccccc2CSc2ccccc21`, for which the Potency in assay [1] and in assay [6] was 20000 nM (active) throughout. The Potency entry in [2], in assay [3], in assay [4] and in assay [5] was “inactive” throughout.

With `CC[C@H]1OC(=O)[C@H](C)[C@@H](O[C@H]2C[C@@](C)(OC)[C@@H](O)[C@H](C)O2)[C@H](C)[C@@H](O[C@@H]2O[C@H](C)C[C@H](N(C)C)[C@H]2O)[C@](C)(OC)C[C@@H](C)C(=O)[C@H](C)[C@@H](O)[C@]1(C)O`, the Potency entry in assay [1], in assay [2] and in [3] was “inactive” throughout. Besides, the activity change, negative = inhibition in assay [6] is -13%.

For `S=C1SCN(Cc2ccccc2)CN1Cc1ccccc1`, in [2], the Potency was 35500 nM (active).

On to `COc1ccc2c(c1)OC(C)(C)C(c1ccccc1)C2c1ccc(OCCN2CCCC2)cc1` (configuration not stated), for which the Potency result in assay [1], in [3] and in assay [5] was “inactive” each time. The Potency in assay [6] is 15800 nM (active).

As to `COc1cc([C@@H]2c3cc4c(cc3C(O[C@@H]3O[C@@H]5CO[C@@H](c6cccs6)OC5[C@H](O)[C@H]3O)C3COC(=O)[C@@H]32)OCO4)cc(OC)c1O` (some centres not stated), the Potency is 1000 nM (active) in [1], 48.2 nM (active) in [8] and 42.9 nM (active) in assay [9]. The Potency entry in assay [7] is “inactive”. The activity change, negative = inhibition in assay [6] is -95.7%.

For `Cc1c(N)nc(C(CC(N)=O)NCC(N)C(N)=O)nc1C(=O)NC(C(=O)NC(C)C(O)C(C)C(=O)NC(C(=O)NCCc1nc(-c2nc(C(=O)NCCCN[C@@H](C)c3ccccc3)cs2)cs1)C(C)O)C(O[C@@H]1O[C@@H](CO)[C@@H](O)[C@H](O)[C@@H]1O[C@H]1O[C@H](CO)[C@@H](O)[C@H](OC(N)=O)[C@@H]1O)c1cnc[nH]1` (some centres not stated), the Potency entry in assay [2], in assay [7] and in assay [3] was “inactive” throughout. Further, the Potency in assay [8] is 21.5 nM (active); in assay [9], 27.1 nM (active). Further, the activity change, negative = inhibition in [6] was -97.1%.

Consider `C[C@@H](c1nc(-c2ccc(C#N)cc2)cs1)[C@](O)(Cn1cncn1)c1cc(F)ccc1F`, for which the Potency result in assay [2] is “inactive”. Besides, the Potency in [7] was 10000 nM (active).

With `COc1cc2c(cc1O)CCN[C@]21CS[C@@H]2c3c(OC(C)=O)c(C)c4c(c3[C@H](COC1=O)N1[C@@H]2[C@H]2c3c(cc(C)c(OC)c3O)C[C@@H]([C@@H]1O)N2C)OCO4`, the activity change, negative = inhibition in [1] is -93.9% [at 11.4 µM] (inactive); in assay [7], -71.9% [at 11.4 µM] (inactive). Also, the activity change, negative = cytotoxicity in assay [5] is -20.3% [at 11.3 µM] (inactive).

For the molecule `CCCCCOc1ccc(-c2ccc(-c3ccc(C(=O)NC4CC(O)C(O)NC(=O)C5C(O)C(C)CN5C(=O)C(C(C)O)NC(=O)C(C(O)C(O)c5ccc(O)cc5)NC(=O)C5CC(O)CN5C(=O)C(C(C)O)NC4=O)cc3)cc2)cc1` (stereo not drawn) ({pTerphenylCO(4''-OnC5H11)}-[ξOrn(4,5-diOH)]T[Hyp][ξhTyr(βξ-OH,γξ-OH)]T[ξPro(3ξ-OH,4ξ-Me)]; lactam 1-C; configuration not given here), the Potency entry in [2], in assay [3] and in assay [4] was “inactive” each time. Besides, the Potency in assay [7] is 11200 nM (active).

Take `CC(=O)Oc1c(C)cc(OCC(O)CNC(C)C)c(C)c1C` (configuration not stated): the Potency result in assay [2], in [7] and in assay [3] was “inactive” throughout.

In the case of `OCCN1CCN(CC/C=C2/c3ccccc3Sc3ccc(Cl)cc32)CC1`, the Potency in assay [2] was 22400 nM (active).

For `CC(C)C[C@H](NC(=O)CNC(=O)c1cc(Cl)ccc1Cl)B1OC(=O)C(CC(=O)O)(CC(=O)O)O1`, the Potency entry in assay [1] was “inactive”. In addition, the results for the Potency in assay [7] and in assay [5] were 1260 nM (active) and 794 nM (active), respectively. For the same molecule, in assay [6], the activity change, negative = inhibition is -97.4%.

For the molecule `CCOc1nc2cccc(C(=O)OC(C)OC(=O)OC3CCCCC3)c2n1Cc1ccc(-c2ccccc2-c2nn[nH]n2)cc1` (configuration not stated), the Potency result in assay [2], in assay [7], in assay [3] and in assay [5] was “inactive” throughout. Also, the Potency in assay [8] is 2410 nM (active); in assay [9], 429 nM (active).

Regarding `Cc1cc(-c2ccc(N=Nc3ccc4c(S(=O)(=O)O)cc(S(=O)(=O)O)c(N)c4c3O)c(C)c2)ccc1N=Nc1ccc2c(S(=O)(=O)O)cc(S(=O)(=O)O)c(N)c2c1O`, the Potency result in assay [1] and in assay [7] was “inactive” each time. For the same molecule, the activity change, negative = inhibition in assay [6] was -2.58%.

As to `C[C@H]1[C@H](OC(=O)CCC(=O)O)O[C@@H]2O[C@@]3(C)CC[C@H]4[C@H](C)CC[C@@H]1[C@@]24OO3`, the Potency entry in assay [2] and in assay [3] was “inactive” in each case. The Potency in assay [7] is 2820 nM (active); in [8], 1360 nM (active); in assay [6], 2240 nM (active); in assay [9], 1210 nM (active).

As to `C[C@H]1O[C@@H](O[C@H]2[C@@H](O)C[C@H](O[C@H]3[C@@H](O)C[C@H](O[C@H]4CC[C@@]5(C)[C@H](CC[C@@H]6[C@@H]5C[C@@H](O)[C@]5(C)[C@@H](C7=CC(=O)OC7)CC[C@]65O)C4)O[C@@H]3C)O[C@@H]2C)C[C@H](O)[C@@H]1O`, the Potency in assay [10] was 1000 nM (active). For the same molecule, the Potency entry in [1] and in [7] was “inactive” each time. For the same molecule, in [6], the activity change, negative = inhibition was -96.3% and -94.1%.

In the case of `OCCOc1ccc(/C(=C(/CCCl)c2ccccc2)c2ccccc2)cc1`, the Potency result in assay [2], in assay [7], in [3], in assay [4] and in assay [5] was “inactive” in each case.

`Cc1ccc(C(=O)OCc2ccc([C@@H](CN)C(=O)Nc3ccc4cnccc4c3)cc2)c(C)c1`: in assay [2], the Potency result was “inactive”.

Take `O=C(NC1CCN(CCCCC2(C(=O)NCC(F)(F)F)c3ccccc3-c3ccccc32)CC1)c1ccccc1-c1ccc(C(F)(F)F)cc1`: the Potency in [2] is 31600 nM (active).

In the case of `CCc1cc2c(cc1CC)CC(NC[C@H](O)c1ccc(O)c3[nH]c(=O)ccc13)C2`, the Potency result in [1] and in assay [3] was “inactive” each time.

As to `C(=C\c1ccncc1)/c1ccccc1`, the Potency result in [1], in assay [3] and in assay [6] was “inactive” each time.

On to `CC(=O)OC1CC(OC2C(O)CC(OC3C(O)CC(OC4CCC5(C)C(CCC6C5CCC5(C)C(C7=CC(=O)OC7)CCC65O)C4)OC3C)OC2C)OC(C)C1O` (configuration not stated), for which the Potency entry in assay [1] and in [7] was “inactive” in each case. Also, the activity change, negative = inhibition in assay [6] is -96.7%.
